Values joined by “and” are separate entries in the source; they are usually repeats but may differ in a detail not shown here. Equal entries are not always repeated. Records with an inconclusive call do not appear. Active and inactive are the calls of the source. Unless noted, the call rests on the fitted dose curve.
Key:
[1] = Nuclear factor erythroid 2-related factor 2/antioxidant responsive element (Nrf2/ARE) small molecule agonists: luciferase reporter gene qHTS assay in human keratinocytes (AID 1919969); further: nearly all actives have a fitted effect of over 35% in size; further: potency means the concentration at half of the fitted maximal effect
[2] = molecular target: Gonadotropin-releasing hormone receptor (Homo sapiens) (UniProt P30968); test: Human gonadotropin-releasing hormone receptor (GnRHR) small molecule agonists, calcium flux assay in GnRHR-HEK293 cells (AID 1920063); further: nearly all actives have a fitted effect of over 35% in size
Sequence of Gonadotropin-releasing hormone receptor (Homo sapiens) (P30968 whole entry, looked up): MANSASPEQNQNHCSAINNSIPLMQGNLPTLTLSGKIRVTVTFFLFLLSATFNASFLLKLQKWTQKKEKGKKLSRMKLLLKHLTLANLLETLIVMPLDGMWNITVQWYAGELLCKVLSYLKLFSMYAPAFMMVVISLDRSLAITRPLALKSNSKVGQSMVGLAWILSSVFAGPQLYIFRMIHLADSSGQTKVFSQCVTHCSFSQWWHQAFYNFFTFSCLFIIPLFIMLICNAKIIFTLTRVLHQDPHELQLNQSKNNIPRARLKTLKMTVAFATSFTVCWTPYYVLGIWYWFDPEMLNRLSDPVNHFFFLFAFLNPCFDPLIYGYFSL
Method in brief: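 GnRHR-HEK293, 1500 cells/well, 18 h 37 C/5% CO2; Ca dye 1 h 37 C; cpd pinned (DMSO), agonist mode; kinetic FL 480/540, 3 min, 1 s reads; 15 conc, n=3.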

[3] = molecular target: KiSS-1 receptor (Homo sapiens) (UniProt Q969F8); test: Human kisspeptin (KISS1R) small molecule agonists, calcium flux assay in KISS1R-HEK293 cells (AID 1920064; active means well fitted activation curve with a large enough effect in the repeat runs)
Sequence of KiSS-1 receptor (Homo sapiens) (Q969F8 whole entry, looked up): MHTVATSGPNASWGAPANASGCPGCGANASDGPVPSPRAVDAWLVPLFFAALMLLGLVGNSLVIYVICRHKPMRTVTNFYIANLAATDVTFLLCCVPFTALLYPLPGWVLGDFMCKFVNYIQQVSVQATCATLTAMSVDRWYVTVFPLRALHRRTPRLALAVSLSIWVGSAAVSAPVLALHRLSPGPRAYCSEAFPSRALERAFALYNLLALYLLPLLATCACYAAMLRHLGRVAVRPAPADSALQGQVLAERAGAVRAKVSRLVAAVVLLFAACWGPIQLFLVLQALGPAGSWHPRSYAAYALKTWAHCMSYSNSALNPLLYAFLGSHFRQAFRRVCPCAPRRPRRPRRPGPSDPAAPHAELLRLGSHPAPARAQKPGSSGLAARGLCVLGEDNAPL
Method in brief: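 Stable human KISS1R HEK293 line; 18 h plating, 37 C/5% CO2; calcium dye 1 h 37 C; compound pin transfer; kinetic fluorescence Ex/Em 480/540, 3 min.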

[4] = G protein-coupled receptor (GPCR) small molecule agonists, calcium flux assay: HEK293 wild type cell line counter screen (AID 1920065)
Method in brief: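 Kinetic fluorescence at Ex/Em 480/540, recorded every second over 3 min, served as the read-out after compound addition. Each compound was tested at 15 concentrations in triplicate on cells pre-loaded with calcium dye for 1 h.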

[5] = p53 small molecule agonists, cell-based qHTS assay with human liver microsomes (AID 1963577);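 further: p53 response element beta-lactamase reporter cells with liver microsomes plus NADPH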
Method in brief: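 16 h, 37 C exposure of p53RE-bla cells to compounds with human liver microsomes and NADPH (0.5 mg/mL final each); detection via LiveBLAzer mixture, 2 h dark at room temperature.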

[6] = p53 small molecule agonists, cell-based qHTS assay with human liver microsomes: qHTS cell viability counter screen (AID 1963579); further: nearly all actives have a fitted effect of over 45% in size
Method in brief: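 In this multiplexed counter screen, the reporter plates were subsequently treated with CellTiter-Glo so that cell viability, reflected by luminescence, could be recorded for p53RE-bla cells dosed 16 h with compounds under microsomal activation (HLM and NADPH).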

[7] = p53 small molecule agonists, cell-based qHTS assay with rat liver microsomes: qHTS cell viability counter screen (AID 1963580); further: nearly all actives have a fitted effect of over 45% in size
Method in brief: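 Viability is assessed in parallel with the p53 reporter read: HCT-116 p53RE-bla cells receive compounds plus rat microsomes and NADPH (0.5 mg/mL final apiece), incubate 16 h at 37 C, and then CellTiter-Glo luminescence is recorded.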

[8] = p53 small molecule agonists, cell-based qHTS assay: qHTS cell viability counter screen (AID 1963581); further: nearly all actives have a fitted effect of over 45% in size
Method in brief: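 HCT-116 p53RE-bla cells, 4,000/well, plated 5 h before compound pin transfer; 16 h at 37 C; bla substrate 2 h RT; then CellTiter-Glo, 30 min RT, luminescence.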

[9] = p53 small molecule agonists, cell-based qHTS assay (AID 1963582; active means well fitted activation curve with a large enough effect in the signal ratio in the repeat runs, not every such curve was filed as active; the % refers to the signal ratio)
Method in brief: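 Reporter line: p53RE-bla. Pre-incubation 5 h, 37 C, 5% CO2; compound (DMSO, pin tool) 16 h, 37 C; B/G FRET substrate 2 h RT; fluorescence intensity read.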

[10] = molecular target: 5-hydroxytryptamine receptor 2A (Homo sapiens) (UniProt P28223); test: 5-hydroxytryptamine receptor 2A (HTR2A) small molecule antagonists, cell-based qHTS assay (AID 1963586); further: nearly all actives have a fitted effect of over 45% in size
Sequence of 5-hydroxytryptamine receptor 2A (Homo sapiens) (P28223 whole entry, looked up): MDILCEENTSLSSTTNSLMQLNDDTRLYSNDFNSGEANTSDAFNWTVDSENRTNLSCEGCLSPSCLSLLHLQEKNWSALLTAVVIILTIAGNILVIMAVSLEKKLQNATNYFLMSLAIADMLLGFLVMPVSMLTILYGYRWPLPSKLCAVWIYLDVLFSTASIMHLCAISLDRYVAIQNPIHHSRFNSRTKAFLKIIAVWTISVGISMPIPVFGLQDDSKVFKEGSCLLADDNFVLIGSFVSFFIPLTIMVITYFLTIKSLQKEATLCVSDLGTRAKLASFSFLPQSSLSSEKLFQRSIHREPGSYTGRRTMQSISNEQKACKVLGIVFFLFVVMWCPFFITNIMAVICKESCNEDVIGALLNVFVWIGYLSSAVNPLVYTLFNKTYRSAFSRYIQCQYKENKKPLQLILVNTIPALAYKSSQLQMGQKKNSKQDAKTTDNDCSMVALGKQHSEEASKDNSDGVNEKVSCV
Method in brief: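 Antagonist-mode intracellular calcium assay: DOI (4 nM) added after 5 min compound pre-incubation at room temperature to dye-loaded HTR2A-CHO cells. Fluorescence followed for 3 min, sampled every second.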

[11] = molecular target: 5-hydroxytryptamine receptor 2A (Homo sapiens) (UniProt P28223); test: 5-hydroxytryptamine receptor 2A (HTR2A) small molecule agonists, cell-based qHTS assay (AID 1963587); further: nearly all actives have a fitted effect of over 30% in size
Method in brief: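 CHO cells stably expressing human HTR2A, plated 18 h, loaded with calcium dye 1 h at 37 C. Agonist mode: compounds added and intracellular calcium fluorescence recorded kinetically for 2 min at 1 sec intervals.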

[12] = molecular target: Muscarinic acetylcholine receptor M1 (Homo sapiens) (UniProt P11229); test: Cholinergic receptor muscarinic 1 (CHRM1) small molecule antagonists, cell-based qHTS assay (AID 1963588); further: nearly all actives have a fitted effect of over 40% in size
Sequence of Muscarinic acetylcholine receptor M1 (Homo sapiens) (P11229 whole entry, looked up): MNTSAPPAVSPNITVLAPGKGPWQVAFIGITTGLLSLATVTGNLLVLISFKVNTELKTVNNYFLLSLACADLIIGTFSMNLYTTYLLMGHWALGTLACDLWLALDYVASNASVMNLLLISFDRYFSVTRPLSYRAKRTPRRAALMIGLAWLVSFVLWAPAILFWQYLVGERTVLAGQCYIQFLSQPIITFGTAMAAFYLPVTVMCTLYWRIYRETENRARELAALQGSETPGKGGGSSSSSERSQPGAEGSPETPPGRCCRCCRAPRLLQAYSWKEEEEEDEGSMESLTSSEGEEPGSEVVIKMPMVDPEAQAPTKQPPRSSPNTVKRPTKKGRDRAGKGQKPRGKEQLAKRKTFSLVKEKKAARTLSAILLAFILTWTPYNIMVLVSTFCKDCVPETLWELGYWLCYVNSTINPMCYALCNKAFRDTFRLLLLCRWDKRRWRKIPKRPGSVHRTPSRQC
Method in brief: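 CHRM1-CHO calcium-flux assay, antagonist mode. Cells were seeded 18 h, dye-loaded 1 h at 37 C and given compound for 5 min at RT, then acetylcholine was added at 50nM. FDSS fluorescence was read 3 min; 15 concentrations, three runs.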

[13] = molecular target: Muscarinic acetylcholine receptor M1 (Homo sapiens) (UniProt P11229); test: Cholinergic receptor muscarinic 1 (CHRM1) small molecule agonists, cell-based qHTS assay (AID 1963589); further: nearly all actives have a fitted effect of over 35% in size
Method in brief: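 Human M1 in stable CHO line; 18 h plating, 1 h dye load 37 C; cpd added (agonist mode); Ca2+ fluorescence kinetic read, 1 s intervals; 15 conc, 3 runs.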

[14] = cAMP Responsive Elements (CRE) small molecule agonists, cell-based qHTS assay (AID 1963590)
Method in brief: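 HEK 293T CRE-bla, 2,000 cells/well, 18 h preincubation 37 C/5% CO2; cpds (DMSO) pinned, 3 h; LiveBLAzer B/G FRET substrate, 2 h RT.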

[15] = cAMP Responsive Elements (CRE) small molecule antagonists, cell-based qHTS assay (AID 1963591; active means well fitted inhibition curve with a large enough effect in the signal ratio in the repeat runs, not every such curve was filed as active; the % refers to the signal ratio)
Method in brief: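 Beta-lactamase reporter read by FRET substrate (LiveBLAzer B/G) after 2 h at room temperature. CRE-bla HEK293T cells had received compound plus 0.25 uM (final) NKH477 for 3 h at 37 °C.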

[16] = molecular target: Beta-2 adrenergic receptor (Homo sapiens) (UniProt P07550); test: Adrenergic beta2 receptor (ADRB2) small molecule antagonists, cell-based qHTS assay (AID 1963592); further: series mostly up to about 92 µM; nearly all actives have a fitted effect of over 50% in size
Sequence of Beta-2 adrenergic receptor (Homo sapiens) (P07550 whole entry, looked up): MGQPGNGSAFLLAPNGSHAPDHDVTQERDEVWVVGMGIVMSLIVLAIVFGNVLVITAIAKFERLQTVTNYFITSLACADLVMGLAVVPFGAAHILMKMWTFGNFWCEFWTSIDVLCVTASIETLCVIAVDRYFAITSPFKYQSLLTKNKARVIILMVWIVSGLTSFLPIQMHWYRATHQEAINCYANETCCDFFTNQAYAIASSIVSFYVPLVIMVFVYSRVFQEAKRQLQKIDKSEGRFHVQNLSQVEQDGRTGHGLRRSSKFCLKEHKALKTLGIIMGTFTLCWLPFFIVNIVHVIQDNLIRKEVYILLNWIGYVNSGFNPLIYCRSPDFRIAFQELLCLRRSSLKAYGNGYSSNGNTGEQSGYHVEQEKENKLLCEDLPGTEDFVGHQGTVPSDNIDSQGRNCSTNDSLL
Method in brief: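 Cells (CHO, stable ADRB2 overexpression) incubated 18-20hr at 37C; compounds added from DMSO; agonist mix (1nM isoproterenol, 100uM IBMX, 25uM Ro-20-1724) added; 0.5hr RT; d2-cAMP and anti-cAMP-cryptate added; 1hr RT; 665/615 nm read.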

[17] = molecular target: D(2) dopamine receptor (Homo sapiens) (UniProt P14416); test: Dopamine D2 receptor (DRD2) small molecule agonists, cell-based qHTS assay (AID 1963594); further: nearly all actives have a fitted effect of over 35% in size
Sequence of D(2) dopamine receptor (Homo sapiens) (P14416 whole entry, looked up): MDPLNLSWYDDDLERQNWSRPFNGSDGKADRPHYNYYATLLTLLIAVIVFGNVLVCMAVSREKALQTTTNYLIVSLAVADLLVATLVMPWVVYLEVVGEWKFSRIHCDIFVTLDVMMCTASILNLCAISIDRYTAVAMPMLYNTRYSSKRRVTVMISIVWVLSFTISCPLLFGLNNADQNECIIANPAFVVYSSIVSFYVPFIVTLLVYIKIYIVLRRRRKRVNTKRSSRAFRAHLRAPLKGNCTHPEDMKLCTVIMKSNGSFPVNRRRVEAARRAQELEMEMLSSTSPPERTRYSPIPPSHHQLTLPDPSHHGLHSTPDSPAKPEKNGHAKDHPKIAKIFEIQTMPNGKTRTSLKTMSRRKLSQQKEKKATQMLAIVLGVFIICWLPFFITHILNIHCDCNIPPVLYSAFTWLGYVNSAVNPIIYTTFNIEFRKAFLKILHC
Method in brief: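 HEK293 cells stably expressing human DRD2, pre-treated with PDE inhibitor Ro20-1724 (0.1 mM final) and compound 10 min at room temperature, then stimulated with NKH477 (200nM […]) for 30 min. cAMP read by HTRF (665/620 nm).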

[18] = molecular target: D(2) dopamine receptor (Homo sapiens) (UniProt P14416); test: Dopamine D2 receptor (DRD2) small molecule antagonists, cell-based qHTS assay (AID 1963595; active means well fitted inhibition curve with a large enough effect in the signal ratio in the repeat runs, with a control signal flat; the % refers to the signal ratio)
Method in brief: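 DRD2-HEK293; 0.1 mM Ro20-1724; cpd 10 min RT; NKH477 200 nM + quinpirole 12 nM, 30 min RT; HTRF cAMP (cAMP-d2/anti-cAMP cryptate), 665/620 nm ratio after 1 h.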

[19] = molecular target: Beta-2 adrenergic receptor (Homo sapiens) (UniProt P07550); test: Adrenergic beta2 receptor (ADRB2) small molecule agonists, cell-based qHTS assay (AID 1963593);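 further: CHO cells stably overexpressing human ADRB2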
Method in brief: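 CHO cells stably over-expressing ADRB2 were plated overnight at 37C, then dosed with compounds plus a stimulation mix containing 100uM IBMX and 25uM Ro-20-1724 for 0.5hr at room temperature. cAMP was measured by HTRF competition, 1hr.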

[20] = p53 small molecule agonists, cell-based qHTS assay with rat liver microsomes (AID 1963578)
Method in brief: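 With rat liver microsomes and NADPH present (0.5 mg/mL final each), p53RE-bla cells are treated with compound for 16 h at 37 C. LiveBLAzer detection mixture is then applied for 2 h at room temperature in the dark.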

Measured: Potency

COS(=O)(=O)O
inactive: [1] | [2] | [3] | [4] | [5] | [6] | [7] | [8] | [9] | [10] | [11] | [12] | [13] | [14] | [15] | [16] | [17] | [18]

c1cc(C(c2ccc(OCC3CO3)cc2)C(c2ccc(OCC3CO3)cc2)c2ccc(OCC3CO3)cc2)ccc1OCC1CO1 (stereo unspecified)
inactive: [2] | [3] | [4] | [6] | [7] | [8] | [10] | [11] | [12] | [13] | [16] | [19] | [17] | [18]
active: [1] 22.5 µM and 21.7 µM

c1coc(CNc2ncnc3nc[nH]c23)c1
inactive: [2] | [3] | [4] | [20] | [6] | [7] | [8] | [9] | [10] | [11] | [12] | [13] | [14] | [15] | [16] | [19] | [17] | [18]

CCN(CC)C(=O)C1CN2CCc3cc(OC)c(OC)cc3C2CC1OC(C)=O (stereo unspecified)
inactive: [1] | [2] | [3] | [4] | [20] | [6] | [7] | [8] | [9] | [10] | [11] | [12] | [13] | [14] | [15] | [16] | [19] | [17]

CNCCCC12CCC(c3ccccc31)c1ccccc12
inactive: [1] | [3] | [4] | [5] | [20] | [6] | [7] | [8] | [9] | [14] | [15] | [17] | [18]

O=C[O][Al]([O]C=O)[O]C=O
inactive: [1] | [2] | [3] | [4] | [5] | [20] | [6] | [8] | [9] | [10] | [11] | [12] | [13] | [14] | [15] | [16] | [19] | [17] | [18]
